VACV Venus inh: inhibitors of vaccinia virus (Venus reporter); 330,000 tested, 0.46% active; Potency, µM (highest dose often 36.5 µM), hits mostly inhibitors; Vaccinia virus Venus reporter expression, fluorescence; calls by dose curve; tested in A549 cells; note: nearly all actives have a fitted effect of over 30% in size
VACV mCherry inh: inhibitors of vaccinia virus infection (mCherry reporter signal); Vaccinia virus mCherry reporter infection, fluorescence; Potency, µM (titrated, usually from 36.5 µM), most hits filed as inhibitors; 310,000 tested, 0.63% active; calls by dose curve; tested in A549 cells; note: nearly all actives have a fitted effect of over 35% in size
AmpC inh no detg: blocks E. coli AmpC beta-lactamase in detergent-free assay; P00811; AmpC nitrocefin hydrolysis, absorbance 480 nm, 0.0001% Triton; Potency, µM (series often up to 57.1 µM), actives largely listed as inhibitors; 330,000 tested, 0.52% active; note: nearly all actives have a fitted effect of over 20% in size
Target sequence (P00811 whole entry, looked up): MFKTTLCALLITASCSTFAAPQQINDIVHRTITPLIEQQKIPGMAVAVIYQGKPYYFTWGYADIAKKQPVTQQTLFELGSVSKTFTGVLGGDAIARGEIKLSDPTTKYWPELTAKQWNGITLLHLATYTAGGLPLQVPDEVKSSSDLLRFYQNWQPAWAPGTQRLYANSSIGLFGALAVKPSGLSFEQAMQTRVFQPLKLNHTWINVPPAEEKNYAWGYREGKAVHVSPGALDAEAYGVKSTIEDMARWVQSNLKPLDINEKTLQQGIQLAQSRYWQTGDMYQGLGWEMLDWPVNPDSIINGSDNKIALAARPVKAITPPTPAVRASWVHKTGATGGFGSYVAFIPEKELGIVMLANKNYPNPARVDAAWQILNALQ
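20 mM phosphate pH 7.0 + 0.01% (detergent screen) or 0.0001% Triton X-100; 5.3 nM AmpC reagent; cpd preinc 15 min RT; nitrocefin (800 uM stock) to start; A480 q20 s × 4 min; Activity was normalised to no-enzyme and no-compound control wells.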
SARS PLP yeast: blocks SARS-CoV papain-like protease in a yeast assay | S. cerevisiae expressing SARS-CoV PLpro, growth rescue | Potency, µM (series often up to 32.9 µM), most hits filed as activators | 330,000 tested, 0.19% active; calls by dose curve; note: nearly all actives have a fitted effect of over 55% in size
AmpC detergent: inhibitors of E. coli AmpC beta-lactamase with detergent; P00811; AmpC hydrolysis of nitrocefin, absorbance 480 nm, 0.01% Triton; Potency, µM (titrated, usually from 114 µM), most hits filed as inhibitors; 370,000 tested, 0.041% active; note: nearly all actives have a fitted effect of over 25% in size
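AmpC (5.3 nM in the dispensed reagent) in 20 mM phosphate pH 7.0 with 0.01% (detergent screen) or 0.0001% Triton X-100 was preincubated with compounds for 15 min at room temperature. Nitrocefin was then added from an 800 uM solution, and hydrolysis was followed at 480 nm.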
Hits are given with their value; . = inactive; ? = inconclusive; / = no result shown; [ ] = dose if it differs, or a comment. The list is not random: actives were taken first. Their share in the collection is about 1.3%. Unless noted, calls come from the whole dose curve; as a rule, active = well fitted curve in the direction sought with a large enough effect; inconclusive = small, poorly fitted or top-dose-only effect, or another doubt; inactive = no such curve, though single readings can be large; an effect the other way counts as inactive or inconclusive.

SMILES	VACV Venus inh	VACV mCherry inh	AmpC inh no detg	SARS PLP yeast	AmpC detergent
Cc1ccc(C)c(NC(=S)NNC(=O)c2csc(C(C)C)c2)c1	/	/	.	10µM	.
CN1C/C(=C\c2ccc(N3CCOCC3)cc2)C(=O)/C(=C/c2ccc(N3CCOCC3)cc2)C1	.	?	.	10µM	.
COC(=O)C[C@]1(C(=O)OC)CN(C#N)N(c2ccc(Cl)cc2)C12c1ccccc1-c1ccccc12	?	11µM	.	.	?
Nc1c2c(nc3sc4c(c13)CCCC4)-c1ccccc1CC2	?	?	.	.	.
Oc1ccccc1-c1nc(NC2CCCC2)c2ccccc2n1	/	/	.	.	.
CCC(=O)NC(c1cccs1)c1cc(Br)c2cccnc2c1O (configuration not stated)	/	/	.	.	.
CCOc1ccc(N(CC)C(=O)COc2cc(=O)n(CC)c3ccccc23)cc1	/	/	.	.	.
COC(=O)[C@@H]1CCCN1C(=O)c1cc(NC(=O)C2CCC2)c2c(c1)nc(-c1ccncc1)n2C	.	.	/	/	/
c1ccc(-c2nnc(-c3ccccn3)nc2NC2CCCCC2)cc1	?	3.5µM	.	.	.
COc1cc(CNC2CCCC2)cc(Cl)c1OCc1ccccc1F	16µM	?	.	.	.
CC(C)(O)C#Cc1ccc(C(=O)NCCN2Cc3ccccc3OC(c3ccccc3F)C2)o1 (configuration not stated)	.	.	/	/	/
CCCc1sc(N/N=C/c2ccccn2)nc1-c1ccc(F)cc1	?	11.2µM	.	.	.
Oc1c(/C=C/C=C/C=Nc2ccccc2)sc(=S)n1Cc1ccccc1	/	/	13µM	.	.
COc1ccccc1CNc1nc2nc(C)c(Cl)c(C)n2n1	.	.	/	/	.
Cc1cccc(N2CCN(C(=O)C3CCC(=O)N(C4CC4)C3)CC2)c1C (configuration not stated)	.[7.34 µM]	.[7.34 µM]	.	5.01µM	.
Cc1ccccc1NC(=O)CSc1nc(COc2ccccc2)nc2ccccc12	.	.	.	.	.
Cc1ccc(C2CC(c3ccc(C)cc3)n3nc(N)nc3N2)cc1 (configuration not stated)	.	.	45µM	.	?
CCSc1nnc(C(C)NS(=O)(=O)c2cccc(Cl)c2C)n1C (configuration not stated)	.	.	/	/	/
CCC(=O)N1CCc2cc(Br)cc(S(=O)(=O)CCC(=O)Nc3ccc(C)c(F)c3)c21	.	.	/	/	.
O=C(Nc1ccccc1)c1sc2cc(C(F)(F)F)cnc2c1-c1cccs1	.	.	4.5µM	.	.
S=c1[nH]nc(COc2ccccc2)n1/N=C/C=C/c1ccco1	.[7.34 µM]	.[7.34 µM]	16µM	.	.
CCCN(C)CCCOc1cc2nc(N3CCCN(C)CC3)nc(NC3CCN(C)CC3)c2cc1OC	13µM	?	/	/	/
N#CC1=C(N)Oc2cc3ccccc3cc2C1c1cccnc1 (configuration not stated)	?	?	.	.	.
Cc1ccc(C)c(NC(=O)CCCCCCCCCCC2COCCO2)c1 (configuration not stated)	.	.	.	11.2µM	.
COc1cc(CCNC2=CC(=O)c3ncccc3C2=O)ccc1O	10µM	10µM	/	/	/
SMILES	VACV Venus inh	VACV mCherry inh	AmpC inh no detg	SARS PLP yeast	AmpC detergent
CCOc1ccc(N(CC)C(=O)COc2cc(=O)n(C)c3ccccc23)cc1	/	/	25.1µM	.	?
CCCc1cc(-c2nc(N)ncc2-c2ccc3c(c2)OCCCO3)c(O)cc1OC	13µM	?	.	.	?
COc1ccc(C)cc1NC(=O)c1ccc(NS(=O)(=O)c2cccc3cccnc23)cc1	.	?	.	.	.
COc1cc(-c2cnc3ccccc3c2)cc2c1OCCN(C(=O)Cn1nccc1C)C2	.	.	/	/	/
CCC1CN(CCC(=O)NC2CCOC(C)(C)C2)Cc2cc(OC)ccc2O1 (configuration not stated)	.	.	/	/	/
Cc1nc2ccc(C(=O)N3CCOc4ccc(CN5CCOCC5)cc4C3)cc2nc1C	.	.	/	/	/
O=C(CC(CC(=O)c1ccccc1)c1ccccc1)c1ccccc1	/	/	.	.	.

Screening data as filed in PubChem.
